According to PubChem BioAssay AID1159580 (chemical genetic matrix, 2015):
Hit rate of the full screen: of about 5,500 compounds, about 2,000 (36%) were called active. About 18% were inconclusive and are not listed. No stated cut-off is given here; in the data, active means normalized growth mostly below about 0.91 (no sharp cut-off); inconclusive means no clear call, values can overlap the other calls; inactive means mostly above about 0.92. This is one part of the list.

Test: chemical genetic growth profiling, strain panel (AID 1159580);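 further: tested at 20 µM; growth read once vehicle control cultures reached saturation at 30 °C; 1 = growth at the plate median or of vehicle wells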
Conditions: S. cerevisiae deletion strains, growth OD
[1] = locus YAL040C, strain CLN3, stronger effect = lower value
[2] = locus YCL061C, strain MRC1 (second series), stronger effect = lower value
[3] = locus YDR363W, strain ESC2, stronger effect = lower value
[4] = locus YER002W, strain NOP16, stronger effect = lower value
[5] = locus YMR307W, strain GAS1, stronger effect = lower value
[6] = locus YNL153C, strain GIM3, stronger effect = lower value
[7] = locus YNL175C, strain NOP13, stronger effect = lower value
[8] = locus YNL197C, strain WHI3, stronger effect = lower value
[9] = locus YNL224C, strain SQS1, stronger effect = lower value
[10] = locus YOR083W, strain WHI5 (second series), stronger effect = lower value
[11] = locus YPL055C, strain LGE1, stronger effect = lower value
[12] = locus YPL241C, strain CIN2, stronger effect = lower value

Measured: normalized growth

NC(=O)c1ncn(C2OC(CO)C(O)C2O)n1 (stereo not given)
inactive: [1] 1.01 | [2] 1 | [3] 1 | [4] 0.996 | [5] 1.01 | [6] 1.03 | [7] 1.01 | [8] 1.01 | [9] 1.02 | [10] 1.02 | [11] 1

COc1cc2c(CCNC(C)=O)c[nH]c2cc1Cl
inactive: [1] 0.983 | [3] 1.03 | [4] 0.956 | locus YGR078C, strain PAC10, stronger effect = lower value 1.01 | [5] 1.01 | [6] 0.926 | [7] 0.989 | [8] 0.989 | [9] 1 | locus YNL322C, strain KRE1, stronger effect = lower value 0.998 | [10] 1.03 | [12] 0.996

O=S1(=O)N(CCN2CC=C(c3c[nH]c4cc(F)ccc34)CC2)c2cccc3c2N1CCC3
inactive: [1] 0.981 | [2] 0.987 | [3] 0.997 | locus YJR075W, strain HOC1, stronger effect = lower value 1 | [6] 0.851 | [7] 0.987 | [8] 0.994 | [9] 1.02 | [10] 0.958 | [11] 0.951 | [12] 0.977

N#CC(C#N)=Cc1c(-c2ccccc2Cl)[nH]c2ccccc12
active: locus YHR030C, strain SLT2, stronger effect = lower value 0.654 | locus YLR113W, strain HOG1, stronger effect = lower value 0.821 | locus YPL256C, strain CLN2, stronger effect = lower value 0.779
inactive: locus YAR019C, strain CDC15, stronger effect = lower value 0.968 | locus YBL105C, strain PKC1, stronger effect = lower value 0.962 | locus YBR135W, strain CKS1, stronger effect = lower value 0.965 | locus YBR136W, strain MEC1, stronger effect = lower value 0.97 | locus YBR160W, strain CDC28, stronger effect = lower value 0.969 | locus YDL017W, strain CDC7, stronger effect = lower value 0.976 | locus YDL028C, strain MPS1, stronger effect = lower value 0.972 | locus YDL101C, strain DUN1, stronger effect = lower value 0.973 | locus YDL108W, strain KIN28, stronger effect = lower value 0.975 | locus YDL132W, strain cdc53, stronger effect = lower value 0.969 | locus YDL214C, strain PRR2, stronger effect = lower value 0.919 | locus YDR052C, strain DBF4, stronger effect = lower value 0.98 | locus YDR054C, strain cdc34, stronger effect = lower value 0.931 | locus YDR226W, strain ADK1, stronger effect = lower value 0.956 | locus YDR477W, strain SNF1, stronger effect = lower value 0.901 | locus YER123W, strain YCK3, stronger effect = lower value 0.889 | locus YER133W, strain GLC7, stronger effect = lower value 0.93 | locus YFL009W, strain cdc4, stronger effect = lower value 0.955 | locus YFL029C, strain CAK1, stronger effect = lower value 0.96 | locus YFR003C, strain YPI1, stronger effect = lower value 0.976 | locus YFR019W, strain FAB1, stronger effect = lower value 0.924 | locus YFR028C, strain CDC14, stronger effect = lower value 0.965 | locus YGR040W, strain KSS1, stronger effect = lower value 0.907 | locus YGR052W, strain FMP48, stronger effect = lower value 0.942 | locus YGR092W, strain DBF2, stronger effect = lower value 0.938 | locus YHR079C, strain IRE1, stronger effect = lower value 0.812 | locus YHR082C, strain KSP1, stronger effect = lower value 0.932 | locus YHR205W, strain SCH9, stronger effect = lower value 0.836 | locus YIL147C, strain SLN1, stronger effect = lower value 0.971 | locus YJL095W, strain BCK1, stronger effect = lower value 0.822 | locus YJL128C, strain PBS2, stronger effect = lower value 0.958 | locus YJL157C, strain FAR1, stronger effect = lower value 0.923 | locus YJR016C, strain ILV3, stronger effect = lower value 0.956 | locus YJR066W, strain TOR1 (second series), stronger effect = lower value 0.897 | locus YJR066W, strain TOR1, stronger effect = lower value 0.902 | locus YKL048C, strain ELM1, stronger effect = lower value 0.926 | locus YKL067W, strain YNK1, stronger effect = lower value 0.918 | locus YKL101W, strain HSL1, stronger effect = lower value 0.899 | locus YKL193C, strain SDS22, stronger effect = lower value 0.967 | locus YKL203C, strain TOR2, stronger effect = lower value 0.961 | locus YLR133W, strain CKI1, stronger effect = lower value 0.905 | locus YLR403W, strain SFP1, stronger effect = lower value 0.904 | locus YML070W, strain DAK1, stronger effect = lower value 0.886 | locus YMR001C, strain CDC5, stronger effect = lower value 0.969 | locus YMR205C, strain PFK2 (second series), stronger effect = lower value 0.919 | locus YMR277W, strain FCP1, stronger effect = lower value 0.967 | locus YNL006W, strain LST8, stronger effect = lower value 0.96 | locus YNL020C, strain ARK1, stronger effect = lower value 0.882 | locus YNL161W, strain CBK1, stronger effect = lower value 0.966 | locus YNL183C, strain NPR1, stronger effect = lower value 0.853 | locus YNL207W, strain RIO2, stronger effect = lower value 0.974 | locus YNL222W, strain SSU72, stronger effect = lower value 0.967 | locus YNL307C, strain MCK1 (second series), stronger effect = lower value 0.84 | locus YOL078W, strain AVO1, stronger effect = lower value 0.962 | locus YOL136C, strain PFK27, stronger effect = lower value 0.87 | locus YOR061W, strain CKA2, stronger effect = lower value 0.897 | locus YOR119C, strain RIO1, stronger effect = lower value 1 | locus YOR231W, strain MKK1, stronger effect = lower value 0.867 | locus YOR329C, strain SCD5, stronger effect = lower value 0.968 | locus YPL031C, strain PHO85, stronger effect = lower value 0.907 | locus YPL153C, strain RAD53, stronger effect = lower value 0.905 | locus YPL204W, strain HRR25, stronger effect = lower value 0.884 | locus YPL209C, strain IPL1, stronger effect = lower value 0.973 | locus YPR025C, strain CCL1, stronger effect = lower value 0.961 | locus YPR106W, strain ISR1, stronger effect = lower value 0.954 | locus YPR111W, strain DBF20, stronger effect = lower value 0.927 | strain NNK1, stronger effect = lower value 0.959 | strain TSCII, stronger effect = lower value 0.964
